# Fewer than 10 of roughly 1,200 compounds were called active. Only a sample is shown. Values without a mark were called inactive. How the calls were made is not given here.
# Assay: sensitized control strain growth on 5-FOA – S. cerevisiae, OD615, counter-screen for RAM network inhibitor project, dose response (AID 1305);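 further: plate controls were vehicle for no effect and reference inhibitor for full effect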
# Settings: S. cerevisiae efflux-deficient reporter strain, 5-FOA growth OD615, 2 days, hits give high values; at 100 µM unless noted
row,Structure (SMILES),max inhibition
1,COc1ccc(C2C=C(c3ccc(Br)cc3)Nc3nc(NS(C)(=O)=O)nn32)cc1 (stereo unspecified),3.37%
2,CCCNC(=O)OC[C@H]1O[C@H](CCO/N=C/[C@@H](NS(=O)(=O)c2ccc(C)cc2)[C@H](C)/C=C/CC(=O)OC)C=C[C@@H]1Oc1ccc(OC)cc1,1.46% [at 50 µM]
3,Fc1ccc(CSc2nnc(-c3cc4c(s3)-c3ccccc3CC4)o2)cc1,4.57%
4,O=C(CSc1nc(-c2ccccc2)cs1)Nc1cccc([N+](=O)[O-])c1,3.34%
5,COc1ccc(OC)c(C2C3=C(N=c4s/c(=C\c5cccc(O)c5)c(=O)n42)c2ccccc2CC3)c1 (stereo unspecified),2.51% [setting not given]
6,CCCC(C(=O)n1nc(C)cc1C)C(NS(=O)(=O)c1ccc(C)cc1)c1ccccc1 (stereo unspecified),2.29% [at 1.563 µM]
7,O=C(NCc1ccccc1)[C@H]1C[C@@H]1[C@H](NP(=O)(c1ccccc1)c1ccccc1)c1ccccc1,2.82%
8,COC(=O)c1ccc(C2C(Oc3ccccc3C)C(=O)N2CCc2ccc(OC)c(OC)c2)cc1 (stereo unspecified),3.17%
9,CC1CCN(C(=S)c2ccc(-c3ccc(Cl)cc3Cl)o2)CC1,4.91%
10,COc1ccc(/C=C/C(=O)OCC(=O)Nc2cccc(Oc3ccccc3)c2)c(OC)c1,3.76%
11,COc1ccc(C)cc1NC(=O)C(Sc1ccccc1)c1ccccc1 (stereo unspecified),4.82%
12,NS(=O)(=O)c1ccc(NC(=S)NC(=O)c2cccc(Br)c2)cc1,2.4% [at 1.563 µM]
13,COc1ccc(C(=O)NC(=S)Nc2ccc(N3CCCC3)cc2)cc1OC,1.3% [setting not given]
14,C=CCc1ccccc1OCC(=O)N/N=C/c1ccccc1OCC,1.41%
15,Clc1ccccc1CSc1nnc(-c2ccco2)c(-c2ccco2)n1,7.87%
16,O=C(NCc1ccccc1)C1=C[C@@H](C2CCCCC2)C[C@@H](OCc2ccc(CO)cc2)O1,5.02%
17,CCOC(=O)c1c(C)nc2c(c1C)c(=O)oc1ccccc12,1.3% [at 25 µM]
18,Cc1cccc(N2CCN(C(=O)c3cnn4c(C(F)F)cc(-c5ccccc5)nc34)CC2)c1C,2.51%
19,Cc1ccc(CCC(=O)Nc2ncc(Cc3cc(Cl)ccc3Cl)s2)o1,2.81%
20,O=C(CSCc1ccc(Br)cc1)Nc1ccc(S(=O)(=O)N2CCCCCC2)cc1,2.51%
21,COC(=O)CCSc1cc([N+](=O)[O-])cc2c1c(C1OCCS1)nn2-c1ccccc1 (stereo unspecified),4.89% [at 12.5 µM]
22,COc1ccc(OCCCn2cccc2/C=C2/C(=N)N3OC(C)=CC3=NC2=O)cc1,3.93%
23,O=[N+]([O-])c1ccc2oc(-c3cccc(O)c3)nc2c1,5.09% [at 25 µM]
24,CC(C)=CCCC1(C)C=Cc2c(ccc3c2[nH]c2cc(O)c(C)cc23)O1 (stereo unspecified),2.74%
25,Cc1ccc(C(=O)c2c(NC(=O)c3ccccc3)sc(C)c2C)cc1,2.97% [setting not given]
26,CSc1ccccc1-c1nnc(-c2ccc(Cl)cc2)o1,2.32% [at 50 µM]

# Reference: PubChem BioAssay AID1305 (SRMLSC, 2008)
